Results reported in the supplement of paper PMC10849652.
The full data set covers some 8,800 targets. This sample favours those with a hit. About 0.5% of all pairs of compound and target were hits. Values without a mark were called inactive.

Sequence of UniProt P10646 (P10646 whole entry, looked up): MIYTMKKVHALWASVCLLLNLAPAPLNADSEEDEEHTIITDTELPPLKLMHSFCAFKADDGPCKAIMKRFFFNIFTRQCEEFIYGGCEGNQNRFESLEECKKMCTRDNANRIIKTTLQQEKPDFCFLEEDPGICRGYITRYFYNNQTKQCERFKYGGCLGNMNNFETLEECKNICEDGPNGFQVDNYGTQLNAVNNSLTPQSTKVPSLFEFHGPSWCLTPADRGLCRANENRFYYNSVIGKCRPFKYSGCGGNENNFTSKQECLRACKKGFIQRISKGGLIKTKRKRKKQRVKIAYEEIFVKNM
Sequence of UniProt P62328 (P62328 whole entry, looked up): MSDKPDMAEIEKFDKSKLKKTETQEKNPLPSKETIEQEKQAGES
Sequence of UniProt Q8NDZ6 (Q8NDZ6 whole entry, looked up): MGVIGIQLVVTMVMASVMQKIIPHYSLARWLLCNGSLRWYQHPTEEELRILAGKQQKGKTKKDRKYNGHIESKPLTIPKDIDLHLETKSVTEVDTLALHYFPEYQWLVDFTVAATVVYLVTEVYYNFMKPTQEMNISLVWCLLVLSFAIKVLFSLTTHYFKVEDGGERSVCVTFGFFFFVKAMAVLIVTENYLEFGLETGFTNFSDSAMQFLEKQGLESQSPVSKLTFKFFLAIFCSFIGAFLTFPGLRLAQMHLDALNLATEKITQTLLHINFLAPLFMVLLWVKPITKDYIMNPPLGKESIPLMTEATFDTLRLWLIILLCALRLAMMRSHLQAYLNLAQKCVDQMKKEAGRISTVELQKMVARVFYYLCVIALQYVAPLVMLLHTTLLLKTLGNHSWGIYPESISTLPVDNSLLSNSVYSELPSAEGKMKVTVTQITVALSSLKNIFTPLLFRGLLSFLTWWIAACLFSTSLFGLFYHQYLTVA
Sequence of UniProt Q01664 (Q01664 whole entry, looked up): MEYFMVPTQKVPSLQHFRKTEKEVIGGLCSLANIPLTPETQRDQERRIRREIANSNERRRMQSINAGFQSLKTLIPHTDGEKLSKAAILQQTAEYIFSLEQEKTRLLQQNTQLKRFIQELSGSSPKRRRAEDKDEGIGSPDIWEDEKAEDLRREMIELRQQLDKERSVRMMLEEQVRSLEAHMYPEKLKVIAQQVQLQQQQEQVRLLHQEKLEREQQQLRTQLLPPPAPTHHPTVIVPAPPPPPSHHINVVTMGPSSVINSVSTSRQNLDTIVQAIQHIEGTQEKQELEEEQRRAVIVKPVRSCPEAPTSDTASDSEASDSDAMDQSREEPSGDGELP
Sequence of UniProt Q14157 (Q14157 whole entry, looked up): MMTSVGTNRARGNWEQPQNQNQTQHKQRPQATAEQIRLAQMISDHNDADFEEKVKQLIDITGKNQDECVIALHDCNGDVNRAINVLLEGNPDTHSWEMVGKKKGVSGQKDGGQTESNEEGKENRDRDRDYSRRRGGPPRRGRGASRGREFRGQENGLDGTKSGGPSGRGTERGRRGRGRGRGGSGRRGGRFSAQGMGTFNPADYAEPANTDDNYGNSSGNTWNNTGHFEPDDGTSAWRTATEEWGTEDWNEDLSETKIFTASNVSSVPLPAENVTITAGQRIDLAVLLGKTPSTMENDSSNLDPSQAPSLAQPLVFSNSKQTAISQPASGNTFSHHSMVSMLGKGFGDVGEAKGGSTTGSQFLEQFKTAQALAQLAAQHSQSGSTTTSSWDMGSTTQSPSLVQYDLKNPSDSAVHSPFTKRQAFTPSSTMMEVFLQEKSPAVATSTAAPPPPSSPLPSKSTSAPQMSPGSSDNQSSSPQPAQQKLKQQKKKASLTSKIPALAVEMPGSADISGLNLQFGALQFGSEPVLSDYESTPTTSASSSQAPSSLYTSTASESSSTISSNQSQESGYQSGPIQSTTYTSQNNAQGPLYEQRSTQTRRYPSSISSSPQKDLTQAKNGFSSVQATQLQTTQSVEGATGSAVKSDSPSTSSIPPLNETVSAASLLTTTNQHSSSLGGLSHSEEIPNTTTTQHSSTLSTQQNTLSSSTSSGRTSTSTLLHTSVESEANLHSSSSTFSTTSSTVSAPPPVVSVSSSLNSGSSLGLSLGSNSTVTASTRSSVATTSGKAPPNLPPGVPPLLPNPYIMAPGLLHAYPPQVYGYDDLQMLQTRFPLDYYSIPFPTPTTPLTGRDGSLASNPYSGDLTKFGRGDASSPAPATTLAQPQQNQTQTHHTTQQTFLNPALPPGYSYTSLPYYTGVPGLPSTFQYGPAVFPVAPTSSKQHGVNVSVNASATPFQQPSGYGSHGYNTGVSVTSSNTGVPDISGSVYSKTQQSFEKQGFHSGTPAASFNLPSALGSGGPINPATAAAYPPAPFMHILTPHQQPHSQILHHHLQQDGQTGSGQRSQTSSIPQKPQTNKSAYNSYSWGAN
Sequence of UniProt P55851 (P55851 whole entry, looked up): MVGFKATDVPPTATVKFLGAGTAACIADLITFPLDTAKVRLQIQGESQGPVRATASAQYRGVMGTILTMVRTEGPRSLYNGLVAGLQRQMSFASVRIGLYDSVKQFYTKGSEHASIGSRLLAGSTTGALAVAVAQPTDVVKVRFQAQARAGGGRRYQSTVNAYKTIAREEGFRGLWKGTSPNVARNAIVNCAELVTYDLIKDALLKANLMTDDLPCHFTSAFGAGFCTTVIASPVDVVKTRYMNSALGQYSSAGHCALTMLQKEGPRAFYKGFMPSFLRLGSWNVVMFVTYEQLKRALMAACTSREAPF
Sequence of UniProt Q9NRX6 (Q9NRX6 whole entry, looked up): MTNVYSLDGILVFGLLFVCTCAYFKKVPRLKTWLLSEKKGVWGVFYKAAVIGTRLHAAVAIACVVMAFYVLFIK
Sequence of UniProt Q8TDI8 (Q8TDI8 whole entry, looked up): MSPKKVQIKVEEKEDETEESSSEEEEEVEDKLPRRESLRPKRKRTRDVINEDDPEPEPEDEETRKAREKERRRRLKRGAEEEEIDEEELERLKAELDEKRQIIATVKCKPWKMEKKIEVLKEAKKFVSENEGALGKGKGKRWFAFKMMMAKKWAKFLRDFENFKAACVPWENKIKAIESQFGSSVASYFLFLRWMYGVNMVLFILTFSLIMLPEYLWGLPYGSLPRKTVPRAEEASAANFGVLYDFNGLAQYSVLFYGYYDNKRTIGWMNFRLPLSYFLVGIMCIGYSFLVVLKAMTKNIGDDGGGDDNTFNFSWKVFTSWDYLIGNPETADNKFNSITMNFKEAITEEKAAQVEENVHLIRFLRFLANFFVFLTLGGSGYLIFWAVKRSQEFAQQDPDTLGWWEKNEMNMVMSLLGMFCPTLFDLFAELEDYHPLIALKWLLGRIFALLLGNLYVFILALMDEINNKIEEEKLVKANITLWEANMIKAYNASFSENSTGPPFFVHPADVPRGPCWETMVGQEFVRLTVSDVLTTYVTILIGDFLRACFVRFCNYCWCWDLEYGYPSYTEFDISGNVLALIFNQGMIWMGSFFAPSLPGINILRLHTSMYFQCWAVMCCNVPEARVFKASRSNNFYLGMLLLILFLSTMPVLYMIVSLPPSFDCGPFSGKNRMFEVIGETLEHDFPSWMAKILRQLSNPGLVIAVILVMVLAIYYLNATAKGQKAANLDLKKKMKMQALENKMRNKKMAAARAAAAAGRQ
Sequence of UniProt P15923 (P15923 whole entry, looked up): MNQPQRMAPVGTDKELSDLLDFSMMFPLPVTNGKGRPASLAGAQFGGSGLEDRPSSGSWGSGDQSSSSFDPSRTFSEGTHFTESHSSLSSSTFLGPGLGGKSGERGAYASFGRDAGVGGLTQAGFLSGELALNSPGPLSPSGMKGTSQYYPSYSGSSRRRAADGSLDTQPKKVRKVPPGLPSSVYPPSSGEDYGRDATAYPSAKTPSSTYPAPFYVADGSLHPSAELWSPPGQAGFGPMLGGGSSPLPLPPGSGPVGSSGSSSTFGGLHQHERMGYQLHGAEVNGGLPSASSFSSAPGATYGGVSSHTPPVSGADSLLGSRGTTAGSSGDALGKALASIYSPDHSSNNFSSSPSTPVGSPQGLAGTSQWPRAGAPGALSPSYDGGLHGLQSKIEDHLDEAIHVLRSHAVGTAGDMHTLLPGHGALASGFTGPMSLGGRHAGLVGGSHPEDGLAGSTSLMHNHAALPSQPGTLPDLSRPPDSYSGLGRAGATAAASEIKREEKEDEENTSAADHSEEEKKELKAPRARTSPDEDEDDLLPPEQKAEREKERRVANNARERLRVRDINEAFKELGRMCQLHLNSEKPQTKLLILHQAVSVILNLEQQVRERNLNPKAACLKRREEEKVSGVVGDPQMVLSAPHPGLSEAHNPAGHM
Sequence of UniProt Q6P9G4 (Q6P9G4 whole entry, looked up): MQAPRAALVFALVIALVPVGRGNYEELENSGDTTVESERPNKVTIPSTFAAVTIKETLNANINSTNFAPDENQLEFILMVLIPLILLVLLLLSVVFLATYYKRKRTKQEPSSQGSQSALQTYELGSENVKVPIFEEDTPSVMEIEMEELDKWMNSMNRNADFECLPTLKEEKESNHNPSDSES
Sequence of UniProt Q96BZ9 (Q96BZ9 whole entry, looked up): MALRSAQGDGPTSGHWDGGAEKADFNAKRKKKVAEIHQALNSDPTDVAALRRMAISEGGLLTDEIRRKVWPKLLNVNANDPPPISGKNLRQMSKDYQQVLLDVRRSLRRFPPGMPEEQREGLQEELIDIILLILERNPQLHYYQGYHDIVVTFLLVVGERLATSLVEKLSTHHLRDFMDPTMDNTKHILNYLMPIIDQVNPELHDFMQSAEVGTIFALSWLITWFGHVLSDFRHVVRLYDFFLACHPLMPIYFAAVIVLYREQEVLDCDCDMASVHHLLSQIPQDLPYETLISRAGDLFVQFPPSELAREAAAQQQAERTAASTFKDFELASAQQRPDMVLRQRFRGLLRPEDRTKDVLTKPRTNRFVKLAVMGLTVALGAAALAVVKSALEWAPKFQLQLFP
Sequence of UniProt P06753 (P06753 whole entry, looked up): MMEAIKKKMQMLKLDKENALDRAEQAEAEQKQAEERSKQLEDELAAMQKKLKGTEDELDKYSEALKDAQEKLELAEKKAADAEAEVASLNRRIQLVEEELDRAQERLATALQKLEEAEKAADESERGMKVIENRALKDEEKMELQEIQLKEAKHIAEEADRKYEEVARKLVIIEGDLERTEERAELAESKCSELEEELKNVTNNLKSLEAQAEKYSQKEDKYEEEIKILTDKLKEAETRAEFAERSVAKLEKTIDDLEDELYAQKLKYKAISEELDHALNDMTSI

These targets were tested with Cn1cncc1[C@@](N)(c1ccc(Cl)cc1)c1ccc2c(c1)c(-c1cccc(Cl)c1)cc(=O)n2C [tipifarnib] (assay: log2 fold change, soluble protein after heating vs DMSO (PISA); higher = thermal stabilisation; K562 lysate, 10 uM; active = over 0.2 and 3.5 SD of the protein, either way, in both replicates (recomputed)).
Outline: (§1)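 The values are log-two fold changes in thermal stability compared with solvent controls and come from duplicates. They were obtained by TMTpro 16plex LC-MS/MS, with channel sums equalised, on the supernatant after 21,000xg for 90 min. That supernatant came from crude K562 extract at 1 mg/mL protein treated with 10 μM compound for 30 min, heated for 3 min across 48°C-58°C, pooled and brought to 0.5% NP-40 at 4°C.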
With TEC (UniProt P42680) the log2 fold change was 0.116. Work on UCP2 (UniProt P55851) yielded a log2 fold change of 0.142. Work on TMSB4X (UniProt P62328) yielded a log2 fold change of -0.071. With TFAP4 (UniProt Q01664) the log2 fold change was -0.066. TFPI (UniProt P10646) gave a log2 fold change of -0.025. With TMC1 (UniProt Q8TDI8) the log2 fold change was 0.015. TMEM167B (UniProt Q9NRX6) was tested, and the log2 fold change was -0.013. In the case of TUBB6 (UniProt K7ES63), the log2 fold change is reported as 0.08. With TPD52L2 isoform 3 (UniProt O43399) the log2 fold change was 0.134. UBAP2L isoform 1 (UniProt Q14157) gave a log2 fold change of -0.067. For TMEM161B (UniProt Q8NDZ6), the log2 fold change was -0.117. For UBAP2 (UniProt Q5JV08), the log2 fold change was 0.133. TUBB4A (UniProt M0QYM7) gave a log2 fold change of 0.013.

Each target was assayed with NC(=O)Nc1cc(-c2cccc(F)c2)sc1C(=O)N[C@H]1CCCNC1 in the same assay as above.
Outline: as §1
Target TNIK (UniProt C9J338) has a log2 fold change of -0.043. With UCP2 (UniProt P55851) the log2 fold change was 0.059. With TMSB4X (UniProt P62328) the log2 fold change was 0.263. TFPI isoform 2 (UniProt P10646) was tested, and the log2 fold change was 0.082. TRPM4 (UniProt Q8TD43) gave a log2 fold change of 0.111. TFAP4 (UniProt Q01664) showed a log2 fold change of -0.036. TFPI (UniProt P10646) showed a log2 fold change of -0.067. Target TTLL12 (UniProt V9GY16) has a log2 fold change of -0.021. For TMC1 (UniProt Q8TDI8), the log2 fold change was -0.058. In the case of TMEM167B (UniProt Q9NRX6), the log2 fold change is reported as 0.027. TMEM154 (UniProt Q6P9G4) gave a log2 fold change of -0.101. Work on TUBB6 (UniProt K7ES63) yielded a log2 fold change of 0.049. TCF20 (UniProt Q9UGU0) showed a log2 fold change of -0.006. UBXN10 (UniProt Q96LJ8) gave a log2 fold change of 0.035. Target UBAP2, A0A0D9SFI5 has a log2 fold change of 0.111. Target THAP9 (UniProt Q9H5L6) has a log2 fold change of 0.07. UBAP2L (UniProt F8W726) was tested, and the log2 fold change was 0.043. TBC1D20 isoform 3 (UniProt Q96BZ9) showed a log2 fold change of 0.067. With UCHL5 (UniProt Q5LJA9) the log2 fold change was -0.024. TNIK isoform 5 (UniProt Q9UKE5) was tested, and the log2 fold change was 0.539 (active). In the case of TCF3 isoform 2 (UniProt P15923), the log2 fold change is reported as -0.005. UBAP2L isoform 1 (UniProt Q14157) showed a log2 fold change of 0.081. Target TPM3 isoform 3 (UniProt P06753) has a log2 fold change of -0.09. TMEM161B (UniProt Q8NDZ6) was tested, and the log2 fold change was 0.046. In the case of UBN1 (UniProt Q9NPG3), the log2 fold change is reported as -0.053. In the case of TMEM177 (UniProt Q53S58), the log2 fold change is reported as 0.036. TMEM132A isoform 2 (UniProt Q24JP5) was tested, and the log2 fold change was 0.087. In the case of TENM4 (UniProt Q6N022), the log2 fold change is reported as 0.033. For TUBB4A (UniProt M0QYM7), the log2 fold change was 0.107.
